Sampled rows, rich in hits. Any-hit rate of the full collection: about 19%.
MCF10A rereplic = A quantitative high throughput screen for small molecules that induce DNA re-replication in MCF 10a normal breast cells; MCF 10A DNA re-replication, Hoechst nuclear intensity, 48 h; Potency, µM (titrated, usually from 46.1 µM), without a hit: at the top dose activity, positive = re-replication, actives largely listed as activators; hit rate 2.9% among 350,000; AID 624296, 2012; note: potency is the fitted concentration of half-maximal effect; % of control where 0% means no effect; nearly all actives have a fitted effect of over 50% in size
IL1B secr inh = qHTS for Inhibitors of Inflammasome Signaling: IL-1-beta AlphaLISA Primary Screen | hit rate 4.7% among 360,000 | activity change, % at 57.5 µM | THP-1 LPS/ATP IL-1B secretion, AlphaLISA, 16 h; hits give low values; in the data active = activity change below about -50%; inconclusive = mostly about -30% to -49%; note: % is set by controls: 0 for no effect and ±100 for the full control effect
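THP-1 cells pretreated 1 hr with compounds (up to 57.5 uM final), then stimulated with LPS (250 ng/mL final) plus ATP (1.25 mM final); secreted IL-1B measured by AlphaLISA after 16 hr, decreased signal indicating inhibition.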
SW480 rereplic = A quantitative high throughput screen for small molecules that induce DNA re-replication in SW480 colon adenocarcinoma cells | hit rate 1.8% among 340,000 | Potency, µM (top dose mostly 46.1 µM), for inactives: at the top dose re-replication activation, most hits filed as activators | SW480 DNA re-replication, Hoechst DNA content imaging, 48 h | AID 624297, 2012; note: potency is the fitted concentration of half-maximal effect; % of control where 0% means no effect; nearly all actives have a fitted effect of over 55% in size
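Cells (250 per well) received 23 nL compound or DMSO by pin tool and were kept 48 hr at 37 C, 5% CO2. Nuclei were then stained with Hoechst for 40 min and scanned for DNA content.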
TDP1 cell noCPT = qHTS for Inhibitors of human tyrosyl-DNA phosphodiesterase 1 (TDP1): qHTS in cells in absence of CPT; DT40 Tdp1-/- hTDP1 cells, no CPT, ATP luminescence, 48 h; Potency, µM (top dose mostly 46.2 µM), without a hit: at the top dose activity change, negative = growth inhibition, actives largely listed as inhibitors; hit rate 15% among 420,000; AID 686978, 2013; note: potency is the fitted concentration of half-maximal effect; % is set by controls: 0 for no effect and ±100 for the full control effect; nearly all actives have a fitted effect of over 55% in size
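Readout: luminescence from CellTiter-Glo after 30 min in the dark at RT. Cells: DT40 Tdp1-/- with stable hTDP1, 400/well. Exposure: compounds alone, ≥48 hr, 37 °C.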
Chronic BCR inh = qHTS Assay to Find Inhibitors of Chronic Active B-Cell Receptor Signaling. hit rate 0.05% among 340,000. ABC-DLBCL IkBa-CBG/CBR reporter, luminescence ratio, 4 h. Potency, µM (highest dose often 46.1 µM), without a hit: at the top dose activity change, negative = inhibition, most hits filed as inhibitors. AID 493014, 2011; active = well fitted inhibition curve with a large enough effect in the signal ratio, with a control signal flat, not every such curve was filed as active; inconclusive = small, poorly fitted or top-dose-only effect, or effect the other way, or a change in a side signal; the % refers to the signal ratio;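 note: potency is the fitted concentration of half-maximal effect; plate controls were basal doxycycline-induced cells for no effect and cells given 10 µM MG132 for full effect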
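TMD8 human ABC-DLBCL cells with doxycycline-inducible IκBα–green luciferase fusion and unfused red luciferase, in 0.5% FBS medium; compounds up to 46 uM, 4 h at 37C. Green/red luminescence ratio, filter-overlap corrected, fitted to concentration-response curves.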
TDP1 cell CPT = qHTS for Inhibitors of human tyrosyl-DNA phosphodiesterase 1 (TDP1): qHTS in cells in presence of CPT | chicken DT40 Tdp1-/-;hTDP1 cells + 20 nM CPT, ATP luminescence, 48 h | Potency, µM (highest dose often 46.2 µM), without a hit: at the top dose activity change, negative = growth inhibition, usual class: inhibitors | hit rate 12% among 420,000 | AID 686979, 2013; note: potency is the fitted concentration of half-maximal effect; % is set by controls: 0 for no effect and ±100 for the full control effect; nearly all actives have a fitted effect of over 55% in size
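Chicken DT40 Tdp1-/- cells complemented with human TDP1, 400 cells/well, exposed to compounds plus 20 nM camptothecin for at least 48 h at 37 C; viability read as ATP content by CellTiter-Glo luminescence.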
* marks the source's active call; other numbers are inactive results. Unless noted, calls come from the whole dose curve; as a rule, active = well fitted curve in the direction sought with a large enough effect; inconclusive = small, poorly fitted or top-dose-only effect, or another doubt; inactive = no such curve, though single readings can be large; an effect the other way counts as inactive or inconclusive.

`CCOC(=O)c1cc(S(=O)(=O)NCc2ccc(C)cc2)[nH]n1` gave TDP1 cell noCPT -16% and TDP1 cell CPT inconclusive.
CCn1cc([N+](=O)[O-])c(C(=O)Nc2c(C)nn(Cc3c(F)c(F)c(F)c(F)c3F)c2C)n1 was read as MCF10A rereplic -14%, IL1B secr inh -11, SW480 rereplic -1%, TDP1 cell noCPT -30%, Chronic BCR inh 3% and TDP1 cell CPT inconclusive.
Screening CSc1ccc(CN2CCN(C(C)C)C(CCO)C2)cc1 (configuration not stated) returned MCF10A rereplic 18%, IL1B secr inh 2, SW480 rereplic -2%, TDP1 cell noCPT 0%, Chronic BCR inh -5% and TDP1 cell CPT 3%.
CC1(C)CC(O)C(C(O)c2cccc([N+](=O)[O-])c2)C(C)(C)N1 (configuration not stated) was read as MCF10A rereplic -12%, IL1B secr inh -4, SW480 rereplic -1%, TDP1 cell noCPT 14%, Chronic BCR inh 2% and TDP1 cell CPT 2%.
CCCc1c(C(=O)NNc2cccc(Cl)c2)cnn1-c1ccccc1 was read as MCF10A rereplic inconclusive, IL1B secr inh -28, SW480 rereplic -15%, TDP1 cell noCPT inconclusive, Chronic BCR inh -11% and TDP1 cell CPT inconclusive.
`O=C(C[n+]1cccc(CNC(=O)c2ccc(OC(F)F)cc2)c1)c1ccccc1` gave MCF10A rereplic -3%, IL1B secr inh -91*, SW480 rereplic 11%, TDP1 cell noCPT -5%, Chronic BCR inh 2% and TDP1 cell CPT -10%.
O=C(O)CCCCCNC(=O)Cn1nnc2ccccc2c1=O was read as MCF10A rereplic -1%, IL1B secr inh -9, SW480 rereplic -4%, TDP1 cell noCPT 1%, Chronic BCR inh -5% and TDP1 cell CPT -7%.
`CCCn1c(NCc2cccc(OC)c2O)nc2ccccc21` gave MCF10A rereplic -1%, IL1B secr inh -27, SW480 rereplic 2%, TDP1 cell noCPT inconclusive, Chronic BCR inh inconclusive and TDP1 cell CPT -23%.
Cc1cc2c(cc3c(SCC(=O)Nc4ccc(Cl)cc4F)nncn32)o1 was read as TDP1 cell noCPT -77% and TDP1 cell CPT inconclusive.
CCOc1cccc2sc(N(CCN(C)C)C(=O)c3ccc4ccccc4c3)nc12 was read as MCF10A rereplic 8%, IL1B secr inh -101*, SW480 rereplic -16%, TDP1 cell noCPT inconclusive, Chronic BCR inh -10% and TDP1 cell CPT inconclusive.
COc1ccc(N2CCN(C(=O)c3cnn(-c4ccc(OC)cc4)c3C3CCN(C(=O)OC(C)(C)C)CC3)CC2)cc1 was read as TDP1 cell noCPT inconclusive and TDP1 cell CPT 18µM*.
`NC(=O)Cc1nc(-c2ccc([N+](=O)[O-])cc2)cs1` gave MCF10A rereplic -8%, IL1B secr inh 21, SW480 rereplic 9%, TDP1 cell noCPT inconclusive, Chronic BCR inh 1% and TDP1 cell CPT 10µM*.
For CCN(C(=O)c1cc2c(=O)[nH]c3ccc(C)cc3c2s1)c1cccc(C)c1 the results were MCF10A rereplic inconclusive, IL1B secr inh 12, SW480 rereplic inconclusive, TDP1 cell noCPT 18µM*, Chronic BCR inh 3% and TDP1 cell CPT inconclusive.
COc1ccccc1CN1CCN(C2CCN(C(=O)NC(C)C)CC2)C(=O)C1=O was read as TDP1 cell noCPT 0% and TDP1 cell CPT -11%.
For CCOC(=O)c1ccc(Nc2cc(C)nc(-c3ccccc3O)n2)cc1 the results were MCF10A rereplic -3%, IL1B secr inh inconclusive, SW480 rereplic -10%, TDP1 cell noCPT 29µM*, Chronic BCR inh inconclusive and TDP1 cell CPT inconclusive.
For COc1ccc(C(C)(NC(C)=O)c2nc(-c3cccc4cccnc34)cs2)cc1 (configuration not stated) the results were IL1B secr inh -2, TDP1 cell noCPT 23µM* and TDP1 cell CPT 21µM*.
`Cn1c(N)c(C(=O)COC(=O)c2cc(S(=O)(=O)N3CCOCC3)ccc2F)c(=O)n(C)c1=O` gave MCF10A rereplic inconclusive, IL1B secr inh -105*, SW480 rereplic inconclusive, TDP1 cell noCPT 5%, Chronic BCR inh inconclusive and TDP1 cell CPT 5%.
COc1ccc(COC(=O)c2cccc(S(=O)(=O)N3CCN(C(C)=O)CC3)c2)cc1 was read as MCF10A rereplic 15%, IL1B secr inh 8, SW480 rereplic -5%, TDP1 cell noCPT 21µM*, Chronic BCR inh -1% and TDP1 cell CPT inconclusive.
Screening Cc1cccc(C(=O)NNC(=O)c2ccc3ccccc3c2)c1 returned MCF10A rereplic 6%, IL1B secr inh inconclusive, SW480 rereplic -4%, TDP1 cell noCPT 6% and TDP1 cell CPT -6%.
O=C(Nc1ccc(-c2csc(-c3ccccc3)n2)cc1)c1ccccc1 was read as MCF10A rereplic inconclusive, IL1B secr inh -13, SW480 rereplic 4%, TDP1 cell noCPT inconclusive, Chronic BCR inh 14% and TDP1 cell CPT inconclusive.
For CCOC(=O)C1CCCN(C(=O)c2ccccc2)CC1 (configuration not stated) the results were IL1B secr inh 23, TDP1 cell noCPT 9% and TDP1 cell CPT -5%.
Screening COC(=O)c1sccc1NC(=O)Cn1nnc(-c2ccccc2C)n1 returned MCF10A rereplic 6%, IL1B secr inh -6, SW480 rereplic -13%, TDP1 cell noCPT -34%, Chronic BCR inh inconclusive and TDP1 cell CPT inconclusive.
Screening Nc1nc(Cl)nc2c1ncn2[C@@H]1O[C@H](CO)[C@H](O)C1F (some centres not stated) returned MCF10A rereplic -1% and SW480 rereplic -3%.
Screening CCCN(CCC)CCCNC(=O)c1cc2cc3ccc(OC)cc3nc2o1 returned MCF10A rereplic 1%, IL1B secr inh -78*, SW480 rereplic 27%, TDP1 cell noCPT -22%, Chronic BCR inh 2% and TDP1 cell CPT inconclusive.
